Measurements from ChEMBL document CHEMBL5724796, “Tm Shift (DSF) assay results for EUbOPEN Chemogenomics Library” (2024).

Columns and labels:
Conditions in all cases: Compound concentration 20.0 uM
[1] = target: Tyrosine-protein kinase ABL1 (Homo sapiens) (UniProt P00519)
[2] = target: Bromodomain-containing protein 4 (Homo sapiens) (UniProt O60885)
[3] = target: Cyclin-dependent kinase 2 (Homo sapiens) (UniProt P24941)
[4] = target: Casein kinase I isoform delta (Homo sapiens) (UniProt P48730)
Casein kinase I isoform delta (Homo sapiens), sequence (P48730 whole entry, looked up, canonical isoform): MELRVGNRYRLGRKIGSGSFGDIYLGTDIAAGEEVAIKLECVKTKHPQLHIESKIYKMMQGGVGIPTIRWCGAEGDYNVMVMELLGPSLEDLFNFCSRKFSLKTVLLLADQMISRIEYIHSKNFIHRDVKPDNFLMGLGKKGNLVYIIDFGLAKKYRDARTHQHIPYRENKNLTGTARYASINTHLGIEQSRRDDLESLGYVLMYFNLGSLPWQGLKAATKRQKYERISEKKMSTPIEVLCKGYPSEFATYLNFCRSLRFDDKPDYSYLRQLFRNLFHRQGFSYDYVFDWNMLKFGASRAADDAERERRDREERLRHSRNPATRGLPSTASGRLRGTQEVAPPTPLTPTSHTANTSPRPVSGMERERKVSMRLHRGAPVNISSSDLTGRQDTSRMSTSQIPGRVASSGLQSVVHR

[5] = target: Glycogen synthase kinase-3 beta (Homo sapiens) (UniProt P49841)
Glycogen synthase kinase-3 beta (Homo sapiens), sequence (P49841 whole entry, looked up): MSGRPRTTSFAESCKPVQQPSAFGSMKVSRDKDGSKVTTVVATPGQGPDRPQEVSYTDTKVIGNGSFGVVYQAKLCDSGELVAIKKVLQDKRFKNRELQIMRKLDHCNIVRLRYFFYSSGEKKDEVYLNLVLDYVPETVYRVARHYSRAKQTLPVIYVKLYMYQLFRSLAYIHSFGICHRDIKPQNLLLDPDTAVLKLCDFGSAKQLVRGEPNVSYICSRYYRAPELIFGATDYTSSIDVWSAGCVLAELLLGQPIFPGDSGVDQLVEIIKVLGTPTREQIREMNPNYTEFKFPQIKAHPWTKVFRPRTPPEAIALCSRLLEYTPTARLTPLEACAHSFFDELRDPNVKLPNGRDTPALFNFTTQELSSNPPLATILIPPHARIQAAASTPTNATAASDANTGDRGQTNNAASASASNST

[6] = target: Mitogen-activated protein kinase 1 (Homo sapiens) (UniProt P28482)
Mitogen-activated protein kinase 1 (Homo sapiens), sequence (P28482 whole entry): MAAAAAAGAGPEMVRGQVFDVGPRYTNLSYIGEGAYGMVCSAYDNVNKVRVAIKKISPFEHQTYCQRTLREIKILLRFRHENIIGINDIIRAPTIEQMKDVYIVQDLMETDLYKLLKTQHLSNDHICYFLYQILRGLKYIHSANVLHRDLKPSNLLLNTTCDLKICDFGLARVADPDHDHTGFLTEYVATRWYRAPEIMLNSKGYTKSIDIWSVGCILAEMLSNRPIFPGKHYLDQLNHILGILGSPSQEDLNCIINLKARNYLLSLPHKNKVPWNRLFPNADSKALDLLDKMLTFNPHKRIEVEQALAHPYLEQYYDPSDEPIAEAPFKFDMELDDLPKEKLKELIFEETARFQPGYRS

[7] = target: T1, Aurora kinase A (Homo sapiens) (UniProt O14965)
T1 sequence (whole entry): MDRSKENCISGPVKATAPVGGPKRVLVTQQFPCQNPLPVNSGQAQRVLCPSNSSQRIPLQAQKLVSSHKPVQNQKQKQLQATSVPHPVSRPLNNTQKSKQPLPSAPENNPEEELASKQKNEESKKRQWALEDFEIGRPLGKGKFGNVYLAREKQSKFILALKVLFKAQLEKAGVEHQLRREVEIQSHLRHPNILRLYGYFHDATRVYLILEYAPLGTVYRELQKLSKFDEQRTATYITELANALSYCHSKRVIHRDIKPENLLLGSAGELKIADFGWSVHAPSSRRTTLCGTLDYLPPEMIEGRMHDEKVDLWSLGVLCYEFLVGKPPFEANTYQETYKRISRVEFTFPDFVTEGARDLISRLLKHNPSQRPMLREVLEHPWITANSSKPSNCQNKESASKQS

[8] = target: T2, Transcription intermediary factor 1-alpha (Homo sapiens) (UniProt O15164)
T2 sequence (whole entry): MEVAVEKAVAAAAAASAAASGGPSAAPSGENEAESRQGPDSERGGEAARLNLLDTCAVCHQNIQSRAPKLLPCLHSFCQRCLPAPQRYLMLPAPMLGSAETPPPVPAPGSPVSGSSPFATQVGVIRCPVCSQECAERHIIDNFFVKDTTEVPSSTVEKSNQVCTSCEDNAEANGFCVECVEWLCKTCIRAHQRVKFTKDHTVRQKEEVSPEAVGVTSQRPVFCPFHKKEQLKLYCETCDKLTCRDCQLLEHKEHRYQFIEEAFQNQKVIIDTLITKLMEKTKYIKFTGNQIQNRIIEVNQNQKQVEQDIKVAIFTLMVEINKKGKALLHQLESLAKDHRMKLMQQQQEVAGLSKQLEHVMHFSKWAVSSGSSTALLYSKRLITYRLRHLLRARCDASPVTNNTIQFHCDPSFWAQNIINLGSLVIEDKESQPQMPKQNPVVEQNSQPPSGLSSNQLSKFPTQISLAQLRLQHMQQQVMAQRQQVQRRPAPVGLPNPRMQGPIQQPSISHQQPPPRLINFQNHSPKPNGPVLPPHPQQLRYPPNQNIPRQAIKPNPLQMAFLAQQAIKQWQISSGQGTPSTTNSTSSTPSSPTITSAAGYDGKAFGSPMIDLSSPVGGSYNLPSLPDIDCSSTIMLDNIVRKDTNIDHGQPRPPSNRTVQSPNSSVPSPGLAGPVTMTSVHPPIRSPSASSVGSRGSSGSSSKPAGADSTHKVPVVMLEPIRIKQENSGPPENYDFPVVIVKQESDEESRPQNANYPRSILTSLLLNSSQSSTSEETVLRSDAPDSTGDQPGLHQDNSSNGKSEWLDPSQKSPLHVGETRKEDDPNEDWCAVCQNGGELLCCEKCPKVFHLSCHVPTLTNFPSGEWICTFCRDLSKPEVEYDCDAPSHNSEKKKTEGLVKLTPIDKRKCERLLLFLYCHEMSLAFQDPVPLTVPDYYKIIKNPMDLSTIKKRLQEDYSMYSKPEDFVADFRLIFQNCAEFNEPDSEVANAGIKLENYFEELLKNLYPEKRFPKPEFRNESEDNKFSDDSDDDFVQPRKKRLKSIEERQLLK

Tyrosine-protein kinase ABL1 (Homo sapiens), sequence (P00519 whole entry): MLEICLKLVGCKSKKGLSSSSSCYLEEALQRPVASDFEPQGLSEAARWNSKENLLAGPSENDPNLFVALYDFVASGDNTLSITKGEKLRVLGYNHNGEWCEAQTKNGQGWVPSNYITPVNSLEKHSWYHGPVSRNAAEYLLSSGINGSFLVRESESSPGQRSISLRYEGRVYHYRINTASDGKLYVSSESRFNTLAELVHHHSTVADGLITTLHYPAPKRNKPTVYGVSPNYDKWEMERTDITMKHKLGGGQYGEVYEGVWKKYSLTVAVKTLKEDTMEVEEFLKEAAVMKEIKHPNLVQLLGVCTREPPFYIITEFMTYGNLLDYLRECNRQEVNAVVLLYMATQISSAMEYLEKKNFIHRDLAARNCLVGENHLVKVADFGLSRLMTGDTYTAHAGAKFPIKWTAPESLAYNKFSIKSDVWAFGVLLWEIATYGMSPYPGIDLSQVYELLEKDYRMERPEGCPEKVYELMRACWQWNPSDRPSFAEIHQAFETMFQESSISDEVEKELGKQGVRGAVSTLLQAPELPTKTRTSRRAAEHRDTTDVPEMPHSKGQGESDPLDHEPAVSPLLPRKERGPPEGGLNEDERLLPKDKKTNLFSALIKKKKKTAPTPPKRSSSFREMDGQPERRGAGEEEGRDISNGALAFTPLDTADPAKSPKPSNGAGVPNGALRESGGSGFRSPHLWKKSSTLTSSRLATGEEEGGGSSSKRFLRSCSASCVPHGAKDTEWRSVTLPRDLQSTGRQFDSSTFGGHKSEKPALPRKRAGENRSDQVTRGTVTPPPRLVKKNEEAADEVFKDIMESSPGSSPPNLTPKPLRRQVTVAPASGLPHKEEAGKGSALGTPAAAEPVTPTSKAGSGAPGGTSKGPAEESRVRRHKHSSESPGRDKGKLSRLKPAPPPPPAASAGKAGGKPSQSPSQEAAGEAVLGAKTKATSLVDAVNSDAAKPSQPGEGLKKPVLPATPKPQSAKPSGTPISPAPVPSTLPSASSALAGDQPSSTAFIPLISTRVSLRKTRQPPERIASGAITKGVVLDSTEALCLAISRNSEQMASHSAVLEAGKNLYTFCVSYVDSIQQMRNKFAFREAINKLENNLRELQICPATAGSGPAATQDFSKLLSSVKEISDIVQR

Nc1nc(NC2CC2)cc(-c2cccc(Cl)c2Cl)n1
ΔTm [1]: 0.77 °C | ΔTm [2]: -2.44 °C | ΔTm [3]: 0.2 °C | ΔTm [4]: -0.46 °C | ΔTm [5]: 0.36 °C | ΔTm [6]: 0.25 °C | ΔTm [7]: -1.81 °C | ΔTm [8]: 0.87 °C

CC(C)[C@H](NC(=O)OCc1ccccc1)C(=O)NC(CC(=O)O)C(=O)CF (some centres not stated)
ΔTm [1]: -0.18 °C | ΔTm [2]: -3.41 °C | ΔTm [3]: -0.73 °C | ΔTm [4]: 0.1 °C | ΔTm [5]: 0.35 °C | ΔTm [6]: -0.08 °C | ΔTm [7]: -2.03 °C | ΔTm [8]: -1.64 °C

CS(=O)(=O)c1ccc(-c2nnc(C=Cc3nnc(-c4ccc(C#N)cc4)o3)n2-c2ccccc2Cl)nc1
ΔTm [1]: 0.4 °C | ΔTm [2]: -3.09 °C | ΔTm [3]: 0.99 °C | ΔTm [4]: -0.25 °C | ΔTm [5]: -0.77 °C | ΔTm [6]: -0.27 °C | ΔTm [7]: -1.63 °C | ΔTm [8]: 0.34 °C

CNc1nccc(CN(CC2CCNCC2)S(=O)(=O)c2ccc(S(=O)(=O)N(Cc3ccc(Cl)cc3)C3CCCC3)cc2)n1
ΔTm [1]: 0.85 °C | ΔTm [2]: -3.15 °C | ΔTm [3]: 0.06 °C | ΔTm [4]: 0.31 °C | ΔTm [5]: 0.43 °C | ΔTm [6]: 0.57 °C | ΔTm [7]: -2.49 °C | ΔTm [8]: -0.52 °C

Cc1nn2c(nc(O)c3cccnc32)c1C#N
ΔTm [1]: 0.68 °C | ΔTm [2]: -3.07 °C | ΔTm [3]: 0.02 °C | ΔTm [4]: -0.11 °C | ΔTm [5]: -0.51 °C | ΔTm [6]: 0.18 °C | ΔTm [7]: -2.1 °C | ΔTm [8]: 1.17 °C

O=C(NCCc1cc(C(=O)NO)no1)c1ccc(Cl)c(Cl)c1
ΔTm [1]: 1.11 °C | ΔTm [2]: -2.11 °C | ΔTm [3]: 0.66 °C | ΔTm [4]: 0.6 °C | ΔTm [5]: -1.05 °C | ΔTm [6]: 0.3 °C | ΔTm [7]: -0.59 °C | ΔTm [8]: -0.96 °C

N[C@@H](CCNCc1ccc(Cl)cc1)C(=O)N1CCCCC1
ΔTm [1]: 0.49 °C | ΔTm [2]: -3.21 °C | ΔTm [3]: 0 °C | ΔTm [4]: -0.34 °C | ΔTm [5]: -0.21 °C | ΔTm [6]: 0.19 °C | ΔTm [7]: -2.45 °C | ΔTm [8]: 0.39 °C

CNC(=O)O[C@H]1COc2ccc(N3CCN(C4COC4)CC3)cc2[C@@H]1NC(=O)c1ccc(F)cc1
ΔTm [1]: 0.28 °C | ΔTm [2]: -1.16 °C | ΔTm [3]: -0.66 °C | ΔTm [4]: 0.03 °C | ΔTm [5]: -0.56 °C | ΔTm [6]: -1.19 °C | ΔTm [7]: -1.61 °C | ΔTm [8]: -0.51 °C

CCC(CC)N(CCN(C)C(=O)CCC(=O)O)Cc1cccc(C(=O)Nc2sc3c(c2C(=O)c2cnn(-c4ccc(Cl)c(C(F)(F)F)c4)c2)CCC(C)(C)C3)c1
ΔTm [1]: -0.27 °C | ΔTm [2]: 1.72 °C | ΔTm [3]: -0.99 °C | ΔTm [4]: -8.05 °C | ΔTm [5]: -4.31 °C | ΔTm [6]: -1.59 °C | ΔTm [7]: -8.72 °C | ΔTm [8]: 1.42 °C

O=C1C(=O)N(Cc2ccccc2)c2ccc(S(=O)(=O)N3CCC[C@H]3COc3ccc(C(F)(F)F)cc3)cc21
ΔTm [1]: -0.46 °C | ΔTm [2]: -4.2 °C | ΔTm [3]: -0.42 °C | ΔTm [4]: 0.54 °C | ΔTm [5]: -0.32 °C | ΔTm [6]: -0.63 °C | ΔTm [7]: -1.82 °C | ΔTm [8]: -1.21 °C

CC#C[C@]1(O)CC[C@H]2[C@@H]3CCC4=CC(=O)CCC4=C3[C@@H](c3ccc(N(C)C)cc3)C[C@@]21C
ΔTm [1]: 0.11 °C | ΔTm [2]: -2.39 °C | ΔTm [3]: -0.02 °C | ΔTm [4]: 0.02 °C | ΔTm [5]: -1.3 °C | ΔTm [6]: -0.7 °C | ΔTm [7]: -1.55 °C | ΔTm [8]: -0.92 °C

O=C1CCc2cc(OCCCCc3nnnn3C3CCCCC3)ccc2N1
ΔTm [1]: 0.01 °C | ΔTm [2]: -0.81 °C | ΔTm [3]: -0.24 °C | ΔTm [4]: -0.48 °C | ΔTm [5]: -0.04 °C | ΔTm [6]: 0.01 °C | ΔTm [7]: -1.24 °C | ΔTm [8]: -0.24 °C

CCC1CCCCN1C(=O)n1ncc(C(O)(c2ccccc2)c2ccccc2)n1 (configuration not stated)
ΔTm [1]: -3.62 °C | ΔTm [2]: -3.03 °C | ΔTm [3]: -0.45 °C | ΔTm [4]: 0.07 °C | ΔTm [5]: -6.94 °C | ΔTm [6]: 0.16 °C | ΔTm [7]: -2.31 °C | ΔTm [8]: -1 °C

C[C@H](NC(=O)[C@H](Cc1ccccc1)NC(=O)OCc1ccccc1)C(=O)CF
ΔTm [1]: 0.31 °C | ΔTm [2]: -2.33 °C | ΔTm [3]: 0.15 °C | ΔTm [4]: 0.19 °C | ΔTm [5]: -0.61 °C | ΔTm [6]: -0.19 °C | ΔTm [7]: -0.86 °C | ΔTm [8]: -1.01 °C

COc1nc(N)nc(Nc2cc(S(N)(=O)=O)ccc2N[C@@H](c2cccc3c2OC(F)(F)O3)c2ncccc2Cl)n1
ΔTm [1]: 1.16 °C | ΔTm [2]: -2.02 °C | ΔTm [3]: -0.4 °C | ΔTm [4]: 0.06 °C | ΔTm [5]: -3.33 °C | ΔTm [6]: -12.4 °C | ΔTm [7]: -1.68 °C | ΔTm [8]: 0.11 °C

Cc1ncc(Cl)cc1NCc1ccc(C(=O)N[C@@H](CC2CCCC2)C(=O)NC2CC2)s1
ΔTm ([1]; Protein concentration 2.0 uM): 2 °C

Cc1cc(Cn2c(=O)n(Cc3cnc(C)s3)c(=O)c3cc(S(=O)(=O)NC4(C)CC4)ccc32)n(C)n1
ΔTm [1]: 0.2 °C | ΔTm [2]: -4.6 °C | ΔTm [3]: 0.24 °C | ΔTm [4]: 0.39 °C | ΔTm [5]: -0.6 °C | ΔTm [6]: 0.1 °C | ΔTm [7]: -3.34 °C | ΔTm [8]: -1.26 °C

O=c1c2nnc(C3CCOCC3)n2cc(Br)n1CC1CCCC1
ΔTm [1]: 0.74 °C | ΔTm [2]: -2.93 °C | ΔTm [3]: 0.35 °C | ΔTm [4]: -0.32 °C | ΔTm [5]: -0.29 °C | ΔTm [6]: 0.23 °C | ΔTm [7]: -1.77 °C | ΔTm [8]: -0.67 °C

c1ccc(Cn2c(-c3ccc(OC[C@H](C4CCNCC4)n4c(-c5ccccc5)nc5ccccc54)cc3)nc3ccccc32)cc1
ΔTm [1]: -1.84 °C | ΔTm [2]: -6.29 °C | ΔTm [3]: -1.5 °C | ΔTm [4]: -0.34 °C | ΔTm [5]: -3.92 °C | ΔTm [6]: 0 °C | ΔTm [7]: 0 °C | ΔTm [8]: -1.18 °C

CCCOc1ccc(NC(=O)CN2CCN(C)CC2)cc1-c1nc(CC)c(CC)c(=O)[nH]1
ΔTm [1]: 0.61 °C | ΔTm [2]: -1.93 °C | ΔTm [3]: 0.23 °C | ΔTm [4]: -0.21 °C | ΔTm [5]: -0.28 °C | ΔTm [6]: 0.66 °C | ΔTm [7]: -2.39 °C | ΔTm [8]: -1 °C

Cc1sc(C(=O)c2cncnc2N[C@@H]2C[C@H](COS(N)(=O)=O)[C@@H](O)C2)cc1[C@@H]1NCCc2ccc(Cl)cc21
ΔTm [1]: 0.03 °C | ΔTm [2]: -0.2 °C | ΔTm [3]: -0.03 °C | ΔTm [4]: -0.1 °C | ΔTm [5]: -1.26 °C | ΔTm [6]: 0.53 °C | ΔTm [7]: -1.12 °C | ΔTm [8]: 0.42 °C

CC1(C)CC[C@]2(C(=O)O)CC[C@]3(C)C(=CC[C@@H]4[C@@]5(C)C=C(O)C(=O)C(C)(C)[C@@H]5CC[C@]43C)[C@@H]2C1
ΔTm [1]: 0.5 °C | ΔTm [2]: -3.51 °C | ΔTm [3]: -0.16 °C | ΔTm [4]: -1.03 °C | ΔTm [5]: -1.79 °C | ΔTm [6]: -3.78 °C | ΔTm [7]: -4.25 °C | ΔTm [8]: 0.88 °C

O=C(NO)C(c1ccc(-c2ncc(C(F)(F)F)cn2)cc1)c1ccccc1F (configuration not stated)
ΔTm [1]: 0.91 °C | ΔTm [2]: -2.36 °C | ΔTm [3]: 0.08 °C | ΔTm [4]: 0.69 °C | ΔTm [5]: -0.7 °C | ΔTm [6]: 0.1 °C | ΔTm [7]: 0.24 °C | ΔTm [8]: -0.84 °C
